{
  "source": "PubChem BioAssay (NCI)",
  "note": "Compounds without any hit were thinned out: in the full panel of roughly 79,000, 15% have a hit. The source made the active and inactive calls. Cut-off read from the data, not from the text of the source: active = growth inhibition above about 70%; inactive = the rest.",
  "data": [
    {"experiment": "NCI Yeast Anticancer Drug Screen. Data for the bub3 strain (AID 167)", "settings": "S. cerevisiae bub3 mutant strain, at 50.0 µM, stronger effect = higher value", "protocol": "Growth inhibition of yeast strains with defined genetic alterations is measured as a screen for potential anti-cancer activity. Selected strains with alterations in DNA damage repair or cell cycle control were exposed to compounds and growth inhibition was measured relative to vehicle treated controls. The strain used in this assay is bub3", "values": [
      {"smiles": "Cc1ccc(NC(=O)COc2cc(Cl)c(Cl)cc2Cl)cc1[N+](=O)[O-]", "growth inhibition": "0.1% (inactive)"},
      {"smiles": "Cc1cc(C)c2c(=O)n(-c3ccc(Br)cc3)c(=S)n(-c3ccc(Br)cc3)c2n1", "growth inhibition": "-3.85% (inactive)"},
      {"smiles": "Nc1nc2c(c(-c3ccc(F)cc3)n1)COC/C2=C\\c1ccc(F)cc1", "growth inhibition": "40.8% (inactive)"},
      {"smiles": "NC(=S)N=Nc1c(O)[nH]c2ccccc12", "growth inhibition": "9.95% (inactive)"},
      {"smiles": "COC(=O)CCCC1(CCCC(=O)OC)CCCCCCCCC(CCCC(=O)OC)(CCCC(=O)OC)C(=O)C1=O", "growth inhibition": "35.8% (inactive)"},
      {"smiles": "CC[N+](C)(CC)CCOC(=O)C(C1=CCCCC1)C1(O)CCCCC1", "note": "(stereo not given)", "growth inhibition": "2.5% (inactive)"},
      {"smiles": "CCCCCC(=O)c1ccccc1", "growth inhibition": "-8.8% (inactive)"},
      {"smiles": "COc1ccc(C(O)C(=O)c2nc3ccc(Cl)cc3[nH]c2=O)cc1", "note": "(stereo not given)", "growth inhibition": "-16.6% (inactive)"},
      {"smiles": "Cc1ccsc1S(N)(=O)=O", "growth inhibition": "11.4% (inactive)"},
      {"smiles": "Cc1ccc2cccc(N)c2n1", "growth inhibition": "18% (inactive)"},
      {"smiles": "CCNC(=O)c1ccc(Cl)cc1", "growth inhibition": "-6.15% (inactive)"},
      {"smiles": "COC(=O)/C=C\\n1c(C)cc(=O)[nH]c1=O", "growth inhibition": "-2.8% (inactive)"},
      {"smiles": "Cc1ccc2c(c1)SCc1c-2[nH]c2ccccc12", "growth inhibition": "91.8% (active)"},
      {"smiles": "O=C(O)CCc1nc2ccccc2c(=O)n1Cc1ccccc1", "growth inhibition": "2.8% (inactive)"},
      {"smiles": "Cc1c(Br)c(C)[n+]([O-])n1O", "growth inhibition": "26.4% (inactive)"},
      {"smiles": "O=C1c2ccccc2C(=O)c2c3c(cc([N+](=O)[O-])c21)OCO3", "growth inhibition": "-3% (inactive)"},
      {"smiles": "O=[N+]([O-])c1ccc(N=Cc2ccc(O)cc2)cc1", "growth inhibition": "-4.35% (inactive)"},
      {"smiles": "NC(CC(=O)N/C=N/C(=O)O)C(=O)O", "note": "(stereo not given)", "growth inhibition": "6.45% (inactive)"},
      {"smiles": "O=C(CCCn1ccnc1[N+](=O)[O-])NCCn1ccnc1[N+](=O)[O-]", "growth inhibition": "-11.8% (inactive)"},
      {"smiles": "CCc1ccc(N=Cc2cc(OC)c(OC)c(OC)c2)cc1", "growth inhibition": "14.2% (inactive)"},
      {"smiles": "CCOC(=O)C(=O)C(=O)NN(C)C1=NCCN1", "growth inhibition": "6.55% (inactive)"},
      {"smiles": "C/C(=N\\NC(=O)CCCCC(=O)N/N=C(\\C)c1ccc(C)cc1)c1ccc(C)cc1", "growth inhibition": "-1.9% (inactive)"},
      {"smiles": "O=C1Cc2ccccc2CN1", "growth inhibition": "2.15% (inactive)"},
      {"smiles": "CCCCc1cc(/C=N\\NC(N)=O)c2ccccc2n1", "growth inhibition": "-5.35% (inactive)"},
      {"smiles": "CC[N+](CC)(CC)CCC[n+]1ccc(/C=N\\O)cc1", "growth inhibition": "-0.8% (inactive)"},
      {"smiles": "CCN(CC)CCOC1CCCCC1Cc1ccccn1", "note": "(stereo not given)", "growth inhibition": "-3.65% (inactive)"},
      {"smiles": "CCN1CCNC(=O)C1c1ccccc1", "note": "(stereo not given)", "growth inhibition": "-1.1% (inactive)"},
      {"smiles": "OB(O)c1cccc(B(O)O)c1", "growth inhibition": "-21.9% (inactive)"},
      {"smiles": "CCOC(=O)C(=CNC(=S)Nc1ccc(OCC)cc1)C(=O)OCC", "growth inhibition": "11.5% (inactive)"},
      {"smiles": "O=[N+]([O-])c1ccc(C2=NOC3COC4C=CC=CC4OCC23)cc1", "note": "(stereo not given)", "growth inhibition": "5.95% (inactive)"},
      {"smiles": "CC(=O)OCC1OCOC2C(COC(C)=O)OCOC12", "note": "(stereo not given)", "growth inhibition": "3.85% (inactive)"},
      {"smiles": "CC(SC(=S)SC(C)C(=O)O)C(=O)O", "note": "(stereo not given)", "growth inhibition": "-6.1% (inactive)"},
      {"smiles": "CN(C)C(=O)C1OC1(C)c1ccccc1", "note": "(stereo not given)", "growth inhibition": "-1.3% (inactive)"},
      {"smiles": "O=c1ccc(=O)c2c(=O)c3cc4[nH]c5ccccc5[nH]c4cc3c(=O)c12", "growth inhibition": "-5.6% (inactive)"},
      {"smiles": "CC(=O)C1SCC[S+]1C", "note": "(stereo not given)", "growth inhibition": "-9.2% (inactive)"},
      {"smiles": "Nc1cc(F)ccc1CC(=O)O", "growth inhibition": "11.7% (inactive)"},
      {"smiles": "COc1ccc2c(-c3cc4ccccc4o3)cc(=O)oc2c1", "growth inhibition": "3% (inactive)"},
      {"smiles": "CC(C)(C)C(=O)C(c1ccc(-c2cscn2)cc1)c1ccc(-c2cscn2)cc1", "growth inhibition": "-5.3% (inactive)"},
      {"smiles": "COc1nc(NC2OC(CO)C(O)C(O)C2O)c(C=O)c(=O)n1C", "note": "(stereo not given)", "growth inhibition": "-7.3% (inactive)"},
      {"smiles": "COc1cc(CNc2ccc3nc4n(c(=O)c3c2)CCCCC4)cc(OC)c1OC", "growth inhibition": "-15.9% (inactive)"}
    ]}
  ]
}
